These results are taken from PubChem BioAssay (NCI).

Among the test systems are NCI-H23 lung; NCI-H226 lung; NCI-H322M lung; HOP-62 NSCLC; NCI-H460 lung; NCI-H522 lung; A549/ATCC NSCLC; 786-0 renal; COLO 205 colon; DU-145 prostate; K-562 leukemia; MALME-3M melanoma; MDA-MB-231 breast; RXF 393 renal; SF-268 CNS; SF-295 CNS; SF-539 CNS; UACC-257 melanoma; M14 melanoma; HCT-15 colon.
Experiment in all cases: NCI-60 one-dose screen, 48 h (100 = growth as untreated, 0 = no growth, -100 = all killed)
What all share (conditions): 10 µM unless noted

Structures are written as SMILES. The panel holds about 83,000 compounds, 20% with a hit somewhere; the sample as a whole holds those more often.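 Percent growth is the endpoint: 0 to 100 indicates growth inhibition (40 means 60% inhibition), 0 means no net growth, and negative values indicate cell death.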 Values without a mark were called inactive. Active and inactive are the calls of the source. How the source made its calls: active means growth percent below 10; inactive means the rest.

Turning to `N#Cc1ccc(NC(=O)Nc2ccc(Oc3ccc(NC(=O)Nc4ccc(C#N)cc4)cc3)cc2)cc1`, the growth in the test with NCI-H23 lung was -0.877% (active); in the test on NCI-H226 lung, 42.5%; in the test with NCI-H322M lung, 61.8%; with HOP-62 NSCLC, 31.6%; with NCI-H460 lung it was 18.9%; in the test with NCI-H522 lung, -33.4% (active). The growth in the test on A549/ATCC NSCLC is 26.9%; in the test with 786-0 renal it was 30.3%; with COLO 205 colon it was -0.221% (active); in the test on DU-145 prostate, 35.3%; with K-562 leukemia, 0.451% (active); in the test on MALME-3M melanoma, 54.4%. For the same compound, the growth in the test with MDA-MB-231 breast is 53.5%; in the test with RXF 393 renal, 83.2%; in the test on SF-268 CNS, 42.1%; in the test on SF-295 CNS, 23.7%; with SF-539 CNS it was 71%; in the test on UACC-257 melanoma it was 37%. The growth in the test with M14 melanoma was 26.2%; in the test on HCT-15 colon, 32.1%.
As for `O=C1NCN(c2ccccc2)C12CCN(CCCC(c1ccc(F)cc1)c1ccc(F)cc1)CC2`, the growth in the test on NCI-H23 lung was 72.9%; in the test on NCI-H226 lung, 94.1%; in the test with NCI-H322M lung it was 60.4%; in the test with HOP-62 NSCLC it was 82.9%; with NCI-H460 lung, 37.3%; in the test with NCI-H522 lung, 61.2%. Further, the growth was 57.8% with A549/ATCC NSCLC; 49.2% in the test on 786-0 renal; 27.1% in the test on COLO 205 colon; 76% with DU-145 prostate; 6.41% (active) with K-562 leukemia; 39.9% with MALME-3M melanoma. Moreover, the growth was 78% in the test on MDA-MB-231 breast; 39.9% in the test with RXF 393 renal; 71.4% with SF-268 CNS; 17.1% in the test on SF-295 CNS; 50.9% in the test with SF-539 CNS; -15.8% (active) with UACC-257 melanoma. Besides, the growth in the test on M14 melanoma was 9.99% (active); in the test on HCT-15 colon it was 49.6%.
For `O=C1N(C2CCCCC2)C(=O)N1C1CCCCC1`, the growth in the test with NCI-H23 lung was 45.1%; in the test on NCI-H226 lung it was 46%; in the test with NCI-H322M lung, 35.2%; in the test on HOP-62 NSCLC, 57.5%; in the test on NCI-H460 lung, 39%; with NCI-H522 lung it was 17.3%. In addition, the growth in the test on A549/ATCC NSCLC was 34.5%; in the test with 786-0 renal, 53.5%; with COLO 205 colon, 62%; with DU-145 prostate, 38.7%; with K-562 leukemia, 55.3%; with MALME-3M melanoma, -16.9% (active). Further, the growth is 64.3% with MDA-MB-231 breast; 43.2% in the test with RXF 393 renal; 65.3% in the test on SF-268 CNS; -27.9% (active) with SF-295 CNS; 26.5% in the test with SF-539 CNS; 22.8% in the test on UACC-257 melanoma. The growth was 30.4% with M14 melanoma and 52.7% with HCT-15 colon.
Consider `CCc1[nH]nc(-c2ccc(OC)cc2)c1-c1ccccc1OCCN(CC)CC`, for which the growth is 91.4% in the test with NCI-H23 lung; 94.9% in the test on NCI-H226 lung; 97.7% in the test on NCI-H322M lung; 84.6% in the test with HOP-62 NSCLC; 103% in the test with NCI-H460 lung; 114% in the test with NCI-H522 lung. The growth is 93.2% in the test with A549/ATCC NSCLC; 74.7% with 786-0 renal; 77% with COLO 205 colon; 102% in the test on DU-145 prostate; 88.4% in the test on K-562 leukemia; 95.5% in the test on MALME-3M melanoma. Also, the growth with MDA-MB-231 breast is 99.2%; in the test with RXF 393 renal, 79.3%; in the test with SF-268 CNS, 89%; with SF-295 CNS, 85.7%; in the test with SF-539 CNS it was 99%; in the test on UACC-257 melanoma it was 97.9%. For the same compound, the results for the growth in the test with M14 melanoma and in the test with HCT-15 colon were 87.1% and 105%, respectively.
As to `O=[N+]([O-])c1ccc(N/N=C\c2ccccc2[N+](=O)[O-])nc1`, the growth in the test with NCI-H23 lung is 98.2%; in the test with NCI-H226 lung, 106%; in the test with NCI-H322M lung, 105%; in the test on HOP-62 NSCLC, 123%; in the test on NCI-H460 lung it was 101%; in the test with NCI-H522 lung, 97.5%. For the same compound, the growth in the test with A549/ATCC NSCLC is 92.2%; in the test with 786-0 renal, 104%; with COLO 205 colon, 133%; in the test on DU-145 prostate, 101%; with K-562 leukemia, 94.6%; in the test on MALME-3M melanoma it was 117%. Besides, the growth in the test on MDA-MB-231 breast is 110%; in the test with RXF 393 renal, 102%; in the test with SF-268 CNS, 107%; in the test on SF-295 CNS, 103%; with SF-539 CNS, 109%; in the test on UACC-257 melanoma, 119%. Moreover, the growth was 126% in the test with M14 melanoma and 100% with HCT-15 colon.
In the case of `COc1ccc(C2CC(c3cccc(Nc4ccnc5cc(Cl)ccc45)c3)=NN2C=O)cc1` (stereo not given), the growth is 10.7% in the test on NCI-H23 lung; 46.3% in the test with NCI-H226 lung; 62.5% with NCI-H322M lung; 27% in the test with HOP-62 NSCLC; 11.2% in the test with NCI-H460 lung; -35.5% (active) in the test with NCI-H522 lung. The growth in the test on A549/ATCC NSCLC is 25.5%; with 786-0 renal, 34.7%; in the test on COLO 205 colon, -44.3% (active); in the test on DU-145 prostate, 2.95% (active); with K-562 leukemia, 14.4%; in the test with MALME-3M melanoma, 55.8%. For the same compound, the growth in the test with MDA-MB-231 breast is 24.3%; in the test with RXF 393 renal it was -5.62% (active); in the test on SF-268 CNS, 44.5%; with SF-295 CNS it was 2.43% (active); in the test with SF-539 CNS it was -1.14% (active); with UACC-257 melanoma it was 63.3%. Further, the growth in the test with M14 melanoma is 25.2%; in the test on HCT-15 colon, 27.8%.
Regarding `CCN1C[C@@H](C)n2c(c(O)c3c(=O)n(Cc4ccc(F)c(Cl)c4)nc(C(=O)NC)c32)C1=O`, the growth in the test on NCI-H23 lung was 11.3%; in the test with NCI-H226 lung it was 26.4%; with NCI-H322M lung, 18.4%; with HOP-62 NSCLC, 26%; with NCI-H460 lung it was 15.2%; in the test on NCI-H522 lung, 69.3%. Besides, the growth with A549/ATCC NSCLC is 11%; in the test on 786-0 renal it was 18.4%; with COLO 205 colon it was 101%; in the test on DU-145 prostate, 22.6%; with K-562 leukemia, 42%; in the test with MALME-3M melanoma, 5.1% (active). The growth in the test with MDA-MB-231 breast was 50.7%; in the test on RXF 393 renal, 2.79% (active); with SF-268 CNS it was 23.2%; with SF-295 CNS, 0.0694% (active); with SF-539 CNS, 3.53% (active); with UACC-257 melanoma it was 3.7% (active). For the same compound, the growth in the test on M14 melanoma is 30.4%; with HCT-15 colon it was 6.16% (active).
`Cc1c(C)c(N2C(=O)C=CC2=O)c(C)c(C)c1N1C(=O)C=CC1=O`: the growth was 96.3% in the test with NCI-H23 lung; 108% in the test on NCI-H226 lung; 112% in the test on NCI-H322M lung; 91.6% in the test on HOP-62 NSCLC; 115% in the test on NCI-H460 lung; -49.4% (active) with NCI-H522 lung. In addition, the growth with A549/ATCC NSCLC was 89.6%; in the test on 786-0 renal, 93.2%; in the test with COLO 205 colon it was 78.7%; with DU-145 prostate it was 104%; in the test on K-562 leukemia it was 77.8%; in the test with MALME-3M melanoma it was 126%. The growth in the test on MDA-MB-231 breast is 114%; in the test with RXF 393 renal, 54.7%; with SF-268 CNS, 110%; in the test with SF-295 CNS it was 109%; in the test on SF-539 CNS, 114%; in the test on UACC-257 melanoma it was 75.6%. The growth is 86.5% with M14 melanoma and 117% in the test on HCT-15 colon.
